Compound activity from PubChem BioAssay.
Only some compounds are listed: those with a hit (about 9.2% of all), similar ones and a draw of the others.
ELG1 genotox = induces genotoxicity in HEK293T cells with luciferase-tagged ELG1; HEK293T ELG1-luciferase reporter, luminescence, 16 h; Potency, µM (titrated, usually from 46 µM), for inactives: top-dose activity change, positive = activation, actives largely listed as activators; hit rate 1.3% among 330,000; also: % of control where 0% means no effect; nearly all actives have a fitted effect of over 60% in size
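HEK293T cells expressing luciferase-tagged ELG1 were exposed to compound or DMSO vehicle for 16 hr at 37 °C and 5% CO2. Luciferase activity was then measured with ONE-Glo after 30 min at room temperature.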
ELG1 repair inh = blocks ELG1-dependent DNA repair in HEK293T cells | hit rate 2.3% among 330,000 | AID 504467 | HEK293T ELG1-luciferase reporter, luminescence, 16 h; DNA damage induced by 5-fluorouridine | Potency, µM (top dose mostly 46.1 µM), inactives show at the top dose activity change, negative = inhibition, actives largely listed as inhibitors; also: % is scaled to controls: 0 for no effect and ±100 for the full control effect; nearly all actives have a fitted effect of over 55% in size
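In this reporter screen, reduction of luminescence relative to DMSO vehicle indicated activity. Compounds and 5-fluorouridine were added together to 2,000 cells per well, incubated for 16 hr at 37 °C, then developed with ONE-Glo.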
FLuc counter = inhibits or activates purified firefly luciferase, miR-21 counter-screen; P08659; purified FLuc, Km substrates, luminescence inhibition; Potency, µM (highest dose often 57.5 µM), inactives show at the highest dose activity change, negative = inhibition, actives largely listed as inhibitors; hit rate 6.9% among 360,000; AID 588342;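 also: plate controls were vehicle for no effect and reference inhibitor for full effect; nearly all actives have a fitted effect of over 55% in size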
Target sequence (P08659 whole entry, looked up): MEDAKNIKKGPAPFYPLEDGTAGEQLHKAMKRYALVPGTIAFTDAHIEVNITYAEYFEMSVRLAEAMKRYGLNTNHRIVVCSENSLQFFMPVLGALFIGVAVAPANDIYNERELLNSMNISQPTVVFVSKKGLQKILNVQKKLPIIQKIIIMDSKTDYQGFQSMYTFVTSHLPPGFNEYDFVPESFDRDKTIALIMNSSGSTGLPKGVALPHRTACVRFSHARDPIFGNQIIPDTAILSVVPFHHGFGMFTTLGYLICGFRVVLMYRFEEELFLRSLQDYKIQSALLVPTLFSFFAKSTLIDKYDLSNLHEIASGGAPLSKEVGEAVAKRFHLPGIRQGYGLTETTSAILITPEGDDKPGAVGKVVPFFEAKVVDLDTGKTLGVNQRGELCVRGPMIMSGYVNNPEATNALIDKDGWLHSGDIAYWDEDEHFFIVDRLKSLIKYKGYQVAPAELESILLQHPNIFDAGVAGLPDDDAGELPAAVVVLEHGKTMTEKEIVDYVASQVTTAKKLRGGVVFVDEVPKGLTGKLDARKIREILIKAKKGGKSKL
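Purified P. pyralis luciferase (10nM final) with 10uM D-luciferin and 10uM ATP (Km levels) in 50mM Tris acetate pH 7.5, 10mM Mg acetate, 0.01% Tween-20, 0.05% BSA; qHTS 6-point titration, ~60 µM downward; luminescence read.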
Rab9 prom act = Rab9 promoter activation; Huh7 Rab9 promoter-luciferase reporter, luminescence, 24 h; Potency, µM (highest dose often 9.22 µM), without a hit: at the top dose activation, negative = inhibition, usual class: activators; hit rate 2.8% among 320,000; also: % of control where 0% means no effect; nearly all actives have a fitted effect of over 60% in size
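Cells were plated at 1500 per well in reduced-serum medium with 10% FBS and left 2 h. Compound in DMSO was then added for 24 h at 37 °C. Reporter signal was read by luminescence after 10 min with luciferase detection reagent.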
SMN2 splice enh = increases expression of the SMN2 splice variant; hit rate 2.8% among 210,000; HEK293 SMN2-luciferase splicing reporter, luminescence, 30-36 h; Potency, µM (highest dose often 46.1 µM), for the others: top-dose activity change, positive = activation, hits mostly activators; also: % of control where 0% means no effect; nearly all actives have a fitted effect of over 55% in size
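qHTS luciferase splicing reporter: luminescence rises when SMN2 exon 7 is included in transfected HEK293 cells. Compound exposure lasted 30-36 h at 37C, with 4.5 mM final sodium butyrate as control, followed by a ONE-Glo read.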
NPC1 promoter act = activators of NPC1 promoter; AID 485313; Potency, µM (top dose mostly 9.22 µM), for the others: at the top dose activation, hits mostly activators; hit rate 2.4% among 320,000; Huh7 NPC1 promoter luciferase reporter, 24 h; also: % of control where 0% means no effect; nearly all actives have a fitted effect of over 60% in size
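Huh7 cells stably carrying NPC1 promoter–luciferase, plated in Opti-MEM with 10% FBS for 2 h, were exposed to compound in DMSO for 24 h at 37 °C; luciferase reagent was added for 10 min and luminescence read.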
Active calls of the source: *; ? = inconclusive; nt = not tested or not shown; [ ] = remark or other dose. Calls follow the shape of the dose curve; as a rule, active = well fitted curve in the direction sought with a large enough effect; inconclusive = small, poorly fitted or top-dose-only effect, or another doubt; inactive = no such curve, though single readings can be large; an effect the other way counts as inactive or inconclusive. Potency is read from the fitted curve at half-maximal effect.

SMILES	ELG1 genotox	ELG1 repair inh	FLuc counter	Rab9 prom act	SMN2 splice enh	NPC1 promoter act
c1ccc(-c2ccccc2-c2nc(-c3cccnc3)no2)cc1	-1.8%	-7.7%	0.7%[2.3 µM]	-1.7%	-6.1%	-5.5%
COc1ccc2occ(C(=O)c3cccs3)c2c1	6.51µM*	?	6.01µM*	?	-12.4%	?
COc1ccc(Cc2noc(-c3ccc(C)cc3)n2)cc1	?	?	?	14.1%	-2.2%	12.7%
Cc1ccc(C#CC[N+]2(CC#Cc3ccc(C)cc3)CCCCC2)cc1	-9.6%	11.6µM*	-1.4%	-26.7%	-52.5%	-30.5%
Fc1ccc2[nH]c3c(N4CCN(c5ccccc5)CC4)ncnc3c2c1	-40.1%	7.31µM*	2.9%	-25.3%	-68.2%	-10.2%
COc1ccc(-c2cc(C(=O)Nc3c(C)n(C)n(-c4ccccc4)c3=O)c3ccccc3n2)c(OC)c1	-11.2%	10.3µM*	-2.8%	0.1%	nt	14.3%
O=C(NCCn1ccc2ccccc21)c1ccc2c(c1)OCO2	2.31µM*	?	6.75µM*	1.12µM*	8.91µM*	0.891µM*
O=C1CCC(=O)N1c1nc2nc(-c3ccccc3)cc(=O)n2[nH]1	0.1%	-4.4%	-8.7%	-5.0%	19.3%	-1.2%
Cc1noc(C)c1S(=O)(=O)N1CCCC(C(=O)Nc2ccc(C(C)C)cc2)C1 (stereo not given)	nt	nt	-0.5%	nt	?	nt
O=C(CSc1ncc(S(=O)(=O)c2ccc(Br)cc2)c(=O)[nH]1)NCc1ccccc1Cl	nt	nt	9.53µM*	nt	-2.9%	nt
COCCNC(=O)c1ccc2c3n(nc2c1)-c1ccccc1CO3	?	?	3.79µM*	1µM*	nt	1.12µM*
CC(C)c1nnc(NC(=O)C2CCCO2)s1 (stereo not given)	6.8%	?	-3.8%	3.6%	nt	2.0%
CCc1ccccc1OCC(=O)Nc1cccc(S(=O)(=O)NC2=NCCC2)c1	1.0%	2.6%	19µM*	1.2%	nt	1.7%
O=C(COc1ncnc2sccc12)Nc1cccc(S(=O)(=O)N2CCOCC2)c1	0.8%	?	4.4%	-1.9%	nt	0.3%
CCCc1cc(C(=O)Nc2sc(C)c(CC)c2C#N)no1	7.4%	24.0%	-14.4%	0.1%	6.3%	6.3%
O=C(COc1ccccc1[N+](=O)[O-])Nc1cccnc1	?	?	?	?	nt	28.8%
C=CCNC(=O)c1ccc2nc(-c3ccccc3)c(-c3ccccc3)nc2c1	-5.9%	?	-1.4%	-5.0%	-9.2%	-4.3%
N/N=C(\Cc1cscn1)c1ccc(O)cc1O	0.9%	23.1µM*	0.7%	-7.7%	nt	-9.0%
O=C(Nc1cccn(Cc2c(Cl)cccc2Cl)c1=O)c1c(Cl)cccc1Cl	-5.6%	-19.5%	5.7%	1.5%	-32.8%	-2.0%
Cc1cc(C(=O)CSc2nc3ccccc3c(=O)[nH]2)c(C)n1C	14.1µM*	?	?	?	35.5µM*	?
Cc1cccc(C)c1NC(=O)c1cccc(COc2cc(Cl)ccc2Cl)c1	16.3%	?	-6.5%	15.6%	12.6µM*	15.1%
COc1cc(C(=O)OCc2cc(=O)n3ccsc3n2)cc(OC)c1OC	nt	nt	3.2%	nt	nt	nt
CCn1c(SCC(=O)Nc2ccccc2N2CCCCC2)nc2c1c(=O)n(C)c(=O)n2C	-15.6%	18.4µM*	2.6%	-8.9%	-19.3%	-2.6%
CC1(C)Cc2c(cnn2-c2ccc(F)cc2)C(NC(=O)CN2CCCCC2=O)C1 (stereo not given)	6.1%	5.4%	19µM*	-8.5%	nt	-0.2%
Clc1ccc(-c2csc(-c3nc(-c4ccc(Br)s4)cs3)n2)cc1	nt	nt	0.1%	nt	-5.7%	nt
SMILES	ELG1 genotox	ELG1 repair inh	FLuc counter	Rab9 prom act	SMN2 splice enh	NPC1 promoter act
CCOc1cccc2cc(C(=O)Nc3nccs3)c(=O)oc12	0.2%	25.4%	2.39µM*	-1.1%	-2.8%	2.3%
Cc1ccc2nc(-c3ccc(NC(=O)CN4CCN(c5ccccn5)CC4)cc3)sc2c1	?	?	10.7µM*	?	nt	?
CN(C)c1ccc(N=Nc2ccccc2Br)cc1	?	?	0.19µM*	6.31µM*	nt	3.55µM*
CC1CCc2c(sc(NC(=O)COC(=O)C3CCCO3)c2C#N)C1 (stereo not given)	17.1%	?	?	21.7%	19.8%	12.1%
CCOC(=O)C1=C(C)NC(C)=C(C(=O)OCC)C1C(=O)OCC(=O)NCc1ccco1	-6.4%	10.3µM*	nt	nt	nt	nt
Fc1ccccc1Nc1nc2ccccc2o1	2.06µM*	?	1.51µM*	0.398µM*	nt	0.708µM*
C/C=C/c1ccc(OCC(=O)O)c(OC)c1	-0.3%	7.8%	3.2%	1.1%	nt	-6.2%
CC(C)Cc1ccc(/C=C/C(=O)N2CCCCC2)cc1	14.0%	?	7.57µM*	0.891µM*	11.2µM*	2.51µM*
c1cc(-c2nnc(-c3ccncc3)o2)ccn1	0.2%	7.8%	2.8%	2.8%	4.6%	-1.1%
Cn1c(SCC(=O)c2ccccc2)nnc1-c1ccncc1	3.2%	?	-0.5%	-4.3%	3.3%	1.2%
O=C(NCc1ccc(Cl)cc1)c1n[nH]c([N+](=O)[O-])c1Cl	?	?	21.3µM*	-10.5%	20.3%	12.9%
COc1cc(/C=C/C(=O)OCC(=O)N2CCCC2)ccc1OCC#N	1.7%	12.6%	1.8%	0.4%	nt	-0.9%
COc1cc(SC)ccc1C(=O)Nc1ccc2c(c1)OCCO2	?	?	0.536µM*	0.891µM*	5.62µM*	?
CCOC(=O)c1[nH]c2ccc(OC)cc2c1NC(=O)c1ccc(OC)c(OC)c1	0.7%	?	-16.0%	-2.4%	-1.1%	-7.7%
CC(C)(C)C(=O)Nc1ccc(Cl)c(-c2nc3ccccc3[nH]2)c1	nt	nt	-9.7%	nt	nt	nt
C[C@H](CCC(=O)O)C1CC[C@H]2C3CC[C@@H]4C[C@H](O)CC[C@]4(C)C3C[C@H](O)[C@]12C (stereo not given in full)	nt	nt	nt	nt	-13.9%	nt
COc1ccc(N/C=C\C(=O)c2ccc3c(c2)OCO3)cc1	?	?	0.269µM*	3.55µM*	?	1.78µM*
CCC(=O)N/C(=N/c1nc(C)cc(C)n1)Nc1ccc(C)cc1	-5.1%	?	0.3%	-0.9%[1.84 µM]	nt	-4.4%
CCOC(=O)c1c(C)[nH]c(C=Nc2ccccc2)c1O	3.4%	-2.8%	1.6%	?	?	?
CCn1cc(C(=O)NCc2ccc(C)cc2)c(=O)c2cc(S(=O)(=O)N(C)C)ccc21	-0.9%	20.6µM*	-1.4%	0.9%[1.84 µM]	nt	-3.8%
COCCCNC(=O)CCn1c(=O)c2ccccc2n(CC(=O)Nc2cc(Cl)ccc2OC)c1=O	nt	nt	-3.9%	nt	-23.6%	nt
COc1ccc(-c2nc3ccccc3o2)cc1NC(=O)COc1cc(C)cc(C)c1	nt	nt	-5.8%	nt	nt	nt
